Only some compounds are listed: those with a hit (about 2.1% of all), similar ones and a draw of the others.
rRNA inh HTS – reduced GFP signal of wild-type E. coli, primary screen, bacterial rRNA inhibitor project, GFP/RFP fluorescence, OD600, single point | E. coli WT GFP vs humanized-ribosome RFP mutants, 24 h; active compounds read low; DMSO median 0, no signal -100 | GFP signal change (wild-type ribosome), % (test concentration not listed) | hit rate 1.6% among 350,000;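 active = significant combined selectivity score with lowered wild-type GFP, culture density cut under 30%, mutant RFP and density less affected; inactive = any of these conditions unmet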
ERAP1 inh – human ERAP1 aminopeptidase inhibitors, primary screen, biochemical, single point, plate reader; Endoplasmic reticulum aminopeptidase 1 (Homo sapiens), Q9NZ08; recombinant ERAP1, Leu-AMC fluorescence, 60 min; inhibition, % at 10.7 µM; hit rate 0.15% among 340,000; AID 652197, 2013;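 active = mean replicate inhibition of at least 30%, or all replicates individually reaching that 30% level; inactive = mean below 30% and not every replicate reaching it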;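 also: 0% = neutral control wells and 100% = L-leucinethiol positive control wells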
CFTR F508del cor – F508del CFTR correction, initial screen, CFBE line, single point; CFBE cells, YFP halide quenching; stimulated with forskolin plus potentiator P3; % fluorescence drop versus neutral controls; activity (quench increase), % at 7.58 µM; hit rate 0.36% among 350,000; AID 720511, 2013;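 active = mean added fluorescence quench of at least 8% versus neutral control, with both replicates also reaching 8%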;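 also: cells transiently co-express mutant CFTR-F508del with the halide-sensitive YFP; corrector assay measuring rescue of mutant channel to the surface after 24 h compound exposure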
PvdQ inh – P. aeruginosa PvdQ acylase inhibitors, primary screen, biochemical, fluorescence, plate reader and imaging, single point; purified PvdQ acylase; inhibition, % at 10 µM; hit rate 0.063% among 340,000; in the data active = inhibition above about 30%, passing the limit was not always enough;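 also: 0% = vehicle neutral wells and 100% = reference inhibitor wells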
ARNT TACC3 PPI – disruptors of ARNT/TACC3 protein interaction, primary screen, biochemical, AlphaScreen, single concentration. AID 623870, 2012. Transforming acidic coiled-coil-containing protein 3 (Homo sapiens), Q9Y6A5. inhibition, % at 9.99 µM. hit rate 0.66% among 390,000. AlphaScreen His-ARNT PAS-B/GST-TACC3 binding, luminescence; TACC3 fragment carries E629A point mutation;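 active = mean inhibition of replicates at least 50% and at least half of replicates each reaching 50%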;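 also: 0% = complete ARNT plus TACC3 wells and 100% = ARNT alone without TACC3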
* marks the source's active call; other numbers are inactive results; . = not tested or not shown; + = active, no number.

SMILES | rRNA inh HTS | ERAP1 inh | CFTR F508del cor | PvdQ inh | ARNT TACC3 PPI
Cc1nc(NCC2CCCO2)c2nnn(Cc3ccccc3)c2n1 (stereo not given) | -17.5* | 0.4 | -0.1 | 11.4 | -0.8
CC(C)N=c1scc(-c2ccco2)n1/N=C/c1ccc(O)c(O)c1 | . | . | . | 4.9 | 26.8
O=C(Oc1c(CN2CCOCC2)cc(Cl)c2cccnc12)c1ccccc1F | -44.0 | 3.2 | -8.7 | -7.4 | 65.5*
O=C(O)c1cccc([N+](=O)[O-])c1C(=O)Nc1cccc2ccccc12 | 0.5 | 4.1 | 0.6 | -9.0 | 0.4
COc1ccc(/C=N/NC(=O)c2ccc(COc3ccccc3Cl)o2)cc1 | 4.4 | 1.8 | . | -12.5 | .
CCOC(=O)[C@H]1[C@H]2COc3ccc(Cl)cc3[C@@H]2N2C(=O)c3ccc(Cl)cc3NC(=O)[C@@]12C | -6.9 | -6.2 | 0.5 | 8.8 | 15.3*
CCN(CC)c1ccc(/C=N/NC(=O)c2ccccn2)cc1 | 3.5 | 1.4 | 2.3 | -16.7 | 14.7
O=C(Nc1cccc(-c2nc3ccccc3c(=O)o2)c1)c1ccccc1 | -20.1* | -10.9 | -0.5 | -16.3 | 9.4
COCC#Cc1ccc([C@H]2[C@@H](CO)N3C(=O)CN(C(=O)Nc4ccc(F)cc4)C[C@@H]23)cc1 | -0.2 | 0.2 | -1.7 | . | .
COc1ccc(Cl)cc1NC(=O)C1CC(c2c(F)cccc2Cl)=NO1 (stereo not given) | -29.8* | 1.1 | 1.4 | -11.0 | -2.5
Cc1noc(C)c1S(=O)(=O)N(C)C[C@@H]1Oc2ccc(NC(=O)Nc3ccc(F)cc3)cc2CC(=O)N([C@H](C)CO)C[C@@H]1C | 1.2 | 6.7 | 1.7 | . | -2.1
Cc1cc(NC(=O)c2c(F)c(F)c(F)c(F)c2F)no1 | . | . | . | 62.9* | -23.5
COc1ccc(C2=NOC(C(=O)NCc3ccc(F)cc3)C2)cc1OC (stereo not given) | -18.2 | -0.1 | 8.7* | 3.2 | -0.9
O=C([C@H]1[C@H](CO)[C@H]2Cn3c(ccc(-c4ccccc4F)c3=O)[C@@H]1N2C(=O)C1CCC1)N1CCCCC1 | 0.9 | 7.5 | . | . | -1.7
COC(=O)N/N=C(\CCC(=O)O)c1cccs1 | 11.2 | 1.6 | -0.6 | -9.5 | -6.0
C[C@@H]1CCCCO[C@H](CN(C)Cc2ccc3c(c2)OCO3)[C@H](C)CN([C@H](C)CO)C(=O)c2cc(NC(=O)c3ccncc3)ccc2O1 | -1.2 | 1.3 | 0.4 | . | .
c1ccc(CN2CCN(C(c3ccccc3)c3ccccc3)CC2)cc1 | -23.9* | -6.2 | 4.6 | -11.9 | 2.7
COCCN(C(=O)c1ccccc1F)c1nc(-c2ccc(OC)cc2)cs1 | -9.6 | -1.6 | -2.2 | -5.7 | -5.0
O=C(C[C@H]1C[C@@H]2c3cc(NC(=O)Nc4ccc(C(F)(F)F)cc4)ccc3O[C@@H]2[C@@H](CO)O1)NC1CCCCC1 | -16.6 | 0.5 | -0.6 | . | 11.6
CCCCC(CC)C(=O)Oc1ccc(O)c(C(C)(C)C)c1 (stereo not given) | -21.7* | 2.7 | -1.9 | 11.8 | -7.2
C/C=C/c1ccc([C@@H]2[C@@H](C#N)N(c3ncc(CC)s3)[C@H]2CO)cc1 | -1.7 | 0.1 | -2.0 | . | 15.7
Cc1ccc(-c2ccc3c(c2)O[C@@H](CN(C)Cc2ccccc2)[C@@H](C)CN([C@H](C)CO)S3(=O)=O)cc1 | -1.1 | 3.9 | 0.5 | . | -1.0
Cn1c(SCc2ccccc2)nnc1-c1ccc(O)cc1 | 7.9 | -2.3 | -0.6 | 2.2 | +
COc1cccc(C(=O)NCCSCc2c(F)cccc2Cl)c1 | -37.2 | -2.7 | -3.3 | -20.4 | -2.4
COc1ccc(NC(=O)c2cc([N+](=O)[O-])ccc2NC(=O)CNCc2ccccn2)c(OC)c1 | 2.6 | 2.3 | -0.5 | 1.7 | 46.1*
SMILES | rRNA inh HTS | ERAP1 inh | CFTR F508del cor | PvdQ inh | ARNT TACC3 PPI
O=C(CSC(=S)N1CCCC1)c1cc(Br)cc(Br)c1O | -30.1* | 2.4 | . | . | .
CCOC(=O)N1CCN(C(=O)c2ccc3c(c2)N(Cc2cc(C)ccc2C)C(=O)c2ccccc2S3=O)CC1 (stereo not given) | -20.3* | 1.6 | -0.1 | -11.2 | 8.4
O=C1N[C@@H](Cc2ccccc2)[C@@H](c2ccco2)O1 | 4.4 | 12.3 | 0.3 | 48.7* | 3.8
CC1CCN(Cc2cc(=O)oc3cc(O)c(Cl)cc23)CC1 | 8.8 | 59.6* | -3.5 | -1.2 | -1.1
COc1ccc(CN(C)C[C@@H]2Oc3ccc(NC(=O)CCC(F)(F)F)cc3CC(=O)N([C@@H](C)CO)C[C@@H]2C)cc1 | 0.4 | 1.1 | 0.5 | . | -3.1
CNC[C@H]1OCCCC[C@@H](C)Oc2ccc(NC(=O)Nc3ccc(OC)cc3)cc2C(=O)N([C@@H](C)CO)C[C@@H]1C | 4.5 | -1.2 | -1.9 | . | -0.1
CN(C)CCCN=Cc1c(-c2ccccc2)[nH]n(-c2nc3ccccc3s2)c1=O | -5.1 | -3.2 | -0.2 | 0.7 | 4.9
COC1=C(Nc2ccc(OC)cc2)C(=O)C(OC)=C(Nc2ccc(OC)cc2)C1=O | 2.4 | 2.1 | -2.0 | -2.7 | 2.8
COc1ccc(NC(=O)CN2CCN(c3ccccc3C)CC2)cc1 | -31.0* | -1.5 | 0.6 | -3.8 | 29.9
CC(C)Nc1nc(-c2ccccn2)nc(-c2ccccc2)c1C#N | -10.6 | 1.0 | 2.1 | -3.2 | .
O=C(C[C@H]1CC[C@H]2[C@@H](COC[C@@H](O)CN2S(=O)(=O)c2ccc(F)cc2)O1)N[C@H]1CCN(Cc2ccccc2)C1 | -2.8 | -4.6 | 2.1 | . | 13.7
COc1ccccc1NC(=O)CSc1n[nH]c(-c2ccco2)n1 | 3.4 | 2.5 | -0.7 | -13.1 | -2.1
O=C(O)c1cccc(-c2ccc(/C=N/Nc3nn[nH]n3)o2)c1 | 14.6 | 4.6 | 2.1 | 5.1 | 67.5*
O=C(Nc1ccccc1F)N1C[C@H]2[C@@H](c3ccccc31)[C@@H](CO)N2C(=O)c1ccccn1 | -1.3 | 3.0 | 9.7* | . | 2.2
COCCCNC(=O)CSc1c2c(nc3ccc(Cl)cc13)CCCC2 | -23.1* | -0.6 | . | -8.6 | .
C[C@H]1CN([C@@H](C)CO)C(=O)c2cccc(NS(=O)(=O)c3ccc(Cl)cc3)c2O[C@@H]1CN(C)C(=O)Nc1ccc(F)cc1 | -0.6 | 0.7 | -0.5 | . | -5.0
O=C(Nc1cc(F)ccc1F)N1CCCCN2[C@@H](CO)[C@@H](c3ccc(-c4ccncc4)cc3)[C@@H]2C1 | -3.3 | . | -4.4 | . | 0.0
COCC(=O)Nc1ccc2c(c1)C(=O)N(C)C[C@@H](OC)[C@H](C)CN(Cc1cccnc1)[C@@H](C)CO2 | 3.0 | -3.7 | -0.4 | . | -14.3
C=CCn1c(O)c(N=NC(=S)Nc2ccccc2F)c2ccccc21 | -20.8* | -0.8 | 5.6 | -2.5 | -4.5
CCOC(=O)c1c2ccc(OCC(=O)N/N=C/c3ccc(C)cc3)cc2n2ccccc12 | . | . | . | -4.3 | -8.7
COc1ccc2c3c(n(C)c2c1)[C@@H](CO)N(C(=O)C1CCC1)CC31CCN(C)CC1 | 2.3 | -0.3 | 1.0 | . | .
CCOC(=O)c1c2ccc(OCC(=O)NN)cc2n2ccccc12 | -24.1* | 4.1 | 1.6 | -7.0 | -6.7
Cc1ccc(S(=O)(=O)Nc2ccc3c(c2)C(=O)N([C@@H](C)CO)C[C@H](C)[C@@H](CN(C)C(=O)Cc2ccccc2)OCCCC[C@@H](C)O3)cc1 | 2.6 | -3.6 | 3.8 | . | -2.6
COc1ccc(CCNC(=O)COC(=O)Cc2ccccc2[N+](=O)[O-])cc1 | -0.1 | -3.4 | 0.8 | -13.2 | -17.3

Screening results: PubChem BioAssay, Broad Institute
